Records with an inconclusive call do not appear. Active and inactive are the calls of the source. Calls come from the whole dose curve; as a rule, active = well fitted cell-killing curve with a large enough effect; inconclusive = small, poorly fitted or top-dose-only effect, or effect the other way; inactive = no such curve, though single readings can be large or run the other way.
Test: Quantitative High-Throughput drug screen in 47 multiple myeloma cell lines against the NCATS MIPE library collection: MMM1_PLB cell viability assay (AID 1918976); note: nearly all actives have a fitted effect of over 35% in size
Settings: MMM1 myeloma cells viability, CellTiter-Glo, 48 h; series mostly up to 45.8 µM
In short: (§1)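 Cells were exposed to library compounds for 48 hours, after which ATP was measured by CellTiter-Glo. Signal was taken as median relative luminescence units.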
Potency is the fitted concentration of half-maximal effect.

Structure (SMILES)	Potency
CC1(O)CC(c2nc(-c3ccc4ccc(-c5ccccc5)nc4c3)c3c(N)nccn23)C1 (stereo not given)	209 nM (active)
CC(=O)OCC(=O)[C@@]1(O)[C@H](C)C[C@H]2[C@@H]3C=C(C)C4=Cc5c(cnn5-c5ccccc5)C[C@]4(C)[C@@H]3[C@@H](O)C[C@@]21C	16600 nM (active)
CC(C)(C)c1cnc(CSc2cnc(NC(=O)C3CCNCC3)s2)o1	105 nM (active)
Cc1ccc(C(=O)Nc2cccc(C(F)(F)F)c2)cc1-c1ccc2nc(NCCN3CCOCC3)ncc2c1	14800 nM (active)
CNC(=O)c1ccccc1Nc1nc(Nc2ccc(N3CCOCC3)cc2OC)ncc1Cl	526 nM (active)
OCCCNc1cc(-c2ccnc(Nc3cccc(Cl)c3)n2)ccn1	166 nM (active)
CC(C)c1ccccc1Cc1cc(C(=O)Nc2ccc(S(=O)(=O)c3ccccc3C(C)(C)C)cc2)c(O)c(O)c1O	18700 nM (active)
Cn1cc(-c2[nH]c3cc(NC(=O)[C@H](N)C4CCCCC4)cc4c3c2C=NNC4=O)cn1	1320 nM (active)
N#CCNC(=O)c1ccc(-c2ccnc(Nc3ccc(N4CCOCC4)cc3)n2)cc1	18700 nM (active)
CN1CC[C@@H](c2c(O)cc(O)c3c(=O)cc(-c4ccccc4Cl)oc23)[C@@H](O)C1	187 nM (active)
NC(=O)Nc1cc(-c2cccc(F)c2)sc1C(=O)N[C@H]1CCCNC1	4690 nM (active)
Cc1[nH]nc2ccc(-c3cncc(OC[C@@H](N)Cc4ccccc4)c3)cc12	2960 nM (active)
CC(C)C[C@H](NC(=O)CNC(=O)c1cc(Cl)ccc1Cl)B(O)O	9350 nM (active)
O=C(CCCCCCNC(=O)c1cnc(N(c2ccccc2)c2ccccc2)nc1)NO	5260 nM (active)
CC=C1NC(=O)[C@H]2CSSCCC=C[C@H](CC(=O)N[C@H](C(C)C)C(=O)N2)OC(=O)[C@H](C(C)C)NC1=O	935 nM (active)
CC1=C(CO)C(=O)O[C@@H]([C@@H](C)[C@H]2CC[C@H]3[C@@H]4C[C@H]5O[C@]56[C@@H](O)C=CC(=O)[C@]6(C)[C@@H]4CC[C@]23C)C1	833 nM (active)
CC(=O)Nc1nc(C)c(-c2ccc(Cl)c(S(=O)(=O)NCCO)c2)s1	5900 nM (active)
O=C(Nc1cc(C(F)(F)F)cc(C(F)(F)F)c1)c1cc(Cl)ccc1O	296 nM (active)
O=C(Nc1cn[nH]c1-c1nc2ccc(CN3CCOCC3)cc2[nH]1)NC1CC1	5900 nM (active)

Test: Quantitative High-Throughput drug screen in 47 multiple myeloma cell lines against the NCATS MIPE library collection: MOLP8_DSMZ cell viability assay (AID 1918977); note: nearly all actives have a fitted effect of over 45% in size
Settings: MOLP8 myeloma viability, CellTiter-Glo ATP luminescence, 48 h; series mostly up to 45.8 µM
In short: as §1

Structure (SMILES)	Potency
Cc1ccc(NC(=O)C2(c3ccc4c(c3)OC(F)(F)O4)CC2)nc1-c1cccc(C(=O)O)c1	20.9 nM (active)
Cc1ccc(-c2ncn(-c3ccc(Nc4nccc(-c5cccc(N6CCOCC6)c5)n4)cc3)n2)cn1	93.5 nM (active)
CCCCOc1c(C(=O)c2c(F)cc(C)cc2F)cnc2n[nH]cc12	2960 nM (active)
CC(=O)c1c(C)c2cnc(Nc3ccc(N4CCNCC4)cn3)nc2n(C2CCCC2)c1=O	18700 nM (active)
O=c1[nH]nc(Sc2ncc([N+](=O)[O-])s2)n1-c1ccc2c(c1)OCCO2	1480 nM (active)
CN(C)CC=CC(=O)Nc1cc2c(Nc3ccc(F)c(Cl)c3)ncnc2cc1O[C@H]1CCOC1	18700 nM (active)
Cn1c2ccccc2c2c3c(c4c5ccccc5n(CCC#N)c4c21)CNC3=O	10500 nM (active)
CC(NCc1ccc2c(c1)nc(NC(=O)c1ccc(-c3cn[nH]c3)s1)n2CC(C)(C)O)C(C)(C)C (stereo not given)	209 nM (active)
C#Cc1cccc(Nc2ncnc3cc(OC)c(OCCCCCCC(=O)NO)cc23)c1	166 nM (active)
CC(C)(C)c1cnc(CSc2cnc(NC(=O)C3CCNCC3)s2)o1	83.3 nM (active)
CCS(=O)(=O)c1cccc(-c2cc(C(=O)NC3CCN(C)CC3)c(C)c3[nH]c4ncc(C)cc4c23)c1	1050 nM (active)
Cc1ccc(C(=O)Nc2cccc(C(F)(F)F)c2)cc1-c1ccc2nc(NCCN3CCOCC3)ncc2c1	3320 nM (active)
CNC(=O)c1ccccc1Nc1nc(Nc2ccc(N3CCOCC3)cc2OC)ncc1Cl	14800 nM (active)
CC(C)c1ccccc1Cc1cc(C(=O)Nc2ccc(S(=O)(=O)c3ccccc3C(C)(C)C)cc2)c(O)c(O)c1O	13200 nM (active)
Cn1cc(-c2[nH]c3cc(NC(=O)[C@H](N)C4CCCCC4)cc4c3c2C=NNC4=O)cn1	526 nM (active)
N#CCNC(=O)c1ccc(-c2ccnc(Nc3ccc(N4CCOCC4)cc3)n2)cc1	11800 nM (active)
CN1CC[C@@H](c2c(O)cc(O)c3c(=O)cc(-c4ccccc4Cl)oc23)[C@@H](O)C1	52.6 nM (active)
NC(=O)Nc1cc(-c2cccc(F)c2)sc1C(=O)N[C@H]1CCCNC1	118 nM (active)
Cc1[nH]nc2ccc(-c3cncc(OC[C@@H](N)Cc4ccccc4)c3)cc12	526 nM (active)
COC(=O)[C@]12CCC(C)(C)C[C@@H]1[C@@H]1C(=O)C=C3[C@@]4(C)C=C(C#N)C(=O)C(C)(C)[C@@H]4CC[C@@]3(C)[C@]1(C)CC2	209 nM (active)
O=C(CCCCCCNC(=O)c1cnc(N(c2ccccc2)c2ccccc2)nc1)NO	4180 nM (active)
CC=C1NC(=O)[C@H]2CSSCCC=C[C@H](CC(=O)N[C@H](C(C)C)C(=O)N2)OC(=O)[C@H](C(C)C)NC1=O	13.2 nM (active)
CC1=C(CO)C(=O)O[C@@H]([C@@H](C)[C@H]2CC[C@H]3[C@@H]4C[C@H]5O[C@]56[C@@H](O)C=CC(=O)[C@]6(C)[C@@H]4CC[C@]23C)C1	132 nM (active)
CC(=O)Nc1nc(C)c(-c2ccc(Cl)c(S(=O)(=O)NCCO)c2)s1	9350 nM (active)
O=C(Nc1cc(C(F)(F)F)cc(C(F)(F)F)c1)c1cc(Cl)ccc1O	1480 nM (active)
O=C(Nc1cn[nH]c1-c1nc2ccc(CN3CCOCC3)cc2[nH]1)NC1CC1	2640 nM (active)

— PubChem BioAssay (NCATS)
